Measurements from PubChem BioAssay AID740 (SRMLSC, 2007).
Screen size: about 96,000 compounds; about 65 (0.07%) were called active. This is one part of a sample in which actives are shown more often than they occur. No stated cut-off is given here; in the data, active means inhibition above about 25%; inactive means the rest.

Assay: unspecified inhibition readout at 50 µM (AID 740)
Settings: unspecified screen; active compounds read high

Row | SMILES | inhibition
1 | CCc1c(C)[nH]c2nc3ccccc3n2c1=O | 1.48% (inactive)
2 | CC(C)CCNC(=O)C(c1cccs1)N(CC1CCCO1)C(=O)Cn1nnc2ccccc21 (stereo not given) | inactive
3 | O=C(Nc1ccc2nc3n(c(=O)c2c1)CCCCC3)c1ccccn1 | 2.45% (inactive)
4 | CN1c2ccsc2C(O)=C(C(=O)Nc2ccccc2)S1(=O)=O | 26.4% (active)
5 | Cc1ccc(NC(=S)C2=C(O)c3ccccc3N(C)S2(=O)=O)cc1 | 9.88% (inactive)
6 | O=C(C1CCN(C2CC(=O)N(c3cccc(Cl)c3)C2=O)CC1)N1CCCC1 (stereo not given) | 0.33% (inactive)
7 | Cc1cc(C)c(C(=O)/C=C/c2ccc(C(C)C)cc2)c(=O)[nH]1 | 1.62% (inactive)
8 | Nc1nc(SCc2ccccc2)[nH]c(=O)c1-c1ccccc1 | inactive
9 | COc1ccccc1-c1nnc(Sc2nc([N+](=O)[O-])nn2C)o1 | inactive
10 | O=C(O)CCS(=O)(=O)c1nc(-c2cccs2)cc(C(F)(F)F)n1 | inactive
11 | CCCCCC(O)CCc1n[nH]c(=S)n1-c1ccccc1 (stereo not given) | inactive
12 | Cc1cccc(NC(=O)Cc2cccs2)n1 | 0.37% (inactive)
13 | COc1c(C(C)C)cc(NC(C)=O)cc1C(C)C | 87.4% (active)
14 | Nc1nc(-c2ccco2)nn1C(=O)c1ccc(Cl)cc1 | 0.07% (inactive)
15 | CCN1CCN(CC(O)COc2ccc(C(C)=O)cc2)CC1 (stereo not given) | 0.4% (inactive)
16 | Cc1sc2nc3c4ccccc4c(NCc4ccco4)nn3c(=O)c2c1C | 26.7% (active)
17 | COCCN1C(=O)C(CC(=O)Nc2ccc(C(=O)O)cc2)SC1=Nc1ccccc1 (stereo not given) | 0.58% (inactive)
18 | O=C1CSC(=S)N1c1cccnc1 | inactive
19 | COCCNC(=O)C(c1ccccc1C)N(CCOC)C(=O)Cn1nnc2ccccc21 (stereo not given) | 1.03% (inactive)
20 | C=CCNC(=S)Nc1cccc2ccccc12 | 0.02% (inactive)
21 | Cc1ccc(NC(=O)C2=C(O)c3sccc3N(C)S2(=O)=O)cc1 | 1.91% (inactive)
22 | COc1cc(C2C(C#N)=C(C)NC3=C2C(=O)c2ccccc23)cc(OC)c1OC (stereo not given) | 3.83% (inactive)
23 | CCc1c(C)nc2[nH]nc(-c3ccccc3)n2c1=O | 39.6% (active)
24 | Cc1ccc(NC(=O)NCCCN2CCCC2=O)cc1 | 1.44% (inactive)
25 | CCS(=O)(=O)Nc1cc(-c2nc3cccnc3s2)ccc1C | 0.46% (inactive)
26 | C=CCn1c(-c2cccn(Cc3cccc(Cl)c3)c2=O)n[nH]c1=S | 0.13% (inactive)
27 | Cc1nc2scc(-c3ccco3)c2c(=O)n1/N=C/N(C)C | 25.3% (active)
28 | CCn1cc(C(=O)O)c(=O)c2cc(F)c(N3CCN(C(=O)Nc4ccccc4)CC3)cc21 | 1.47% (inactive)
29 | C=CCOc1ccc(/C(CC)=N/O)c(OC)c1 | 1.57% (inactive)
30 | CSc1nnc(-c2ccc(Cl)cc2Cl)o1 | 7.66% (inactive)
